# According to publication PMC7862700, “An all-to-all approach to the identification of sequence-specific readers for epigenetic DNA modifications on cytosine”:
# Legend:
# Test in all cases: DAPPL (digital affinity profiling via proximity ligation, sequencing); 10 mM Tris-HCl pH 7.5, 50 mM NaCl, 1 mM DTT, 4% glycerol, room temperature, 30 min; GST-TFs on glutathione beads, 16-mer random dsDNA library, 0.1% formaldehyde crosslink after washing; high values mean tight binding
# [1] = biological target: T1, FLI1 (Homo sapiens, UniProt Q01543 1-452); details: protein: recombinant; tags: N-terminal GST; dsDNA, one strand shown
# T1 sequence: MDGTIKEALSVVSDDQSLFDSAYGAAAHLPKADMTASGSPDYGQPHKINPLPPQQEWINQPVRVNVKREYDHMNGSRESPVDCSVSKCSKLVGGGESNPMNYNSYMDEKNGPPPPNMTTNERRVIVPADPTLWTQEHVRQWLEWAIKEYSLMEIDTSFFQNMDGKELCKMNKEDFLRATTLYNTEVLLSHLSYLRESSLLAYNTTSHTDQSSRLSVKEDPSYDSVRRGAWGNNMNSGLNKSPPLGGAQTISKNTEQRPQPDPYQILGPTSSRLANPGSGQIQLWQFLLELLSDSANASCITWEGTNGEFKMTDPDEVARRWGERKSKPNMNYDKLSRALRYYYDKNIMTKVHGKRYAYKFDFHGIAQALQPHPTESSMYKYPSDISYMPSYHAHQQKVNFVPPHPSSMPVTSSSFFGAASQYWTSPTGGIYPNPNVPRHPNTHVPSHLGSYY
# How it was run: (§1)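 Beads coated with glutathione captured GST-fused human transcription factors that had been expressed in yeast, and the factors were then given DNA barcodes and pooled with a tag-only sample. The pools were incubated with 200 nmole of a random double-stranded 16-mer DNA library in Tris/NaCl/DTT/glycerol buffer for 30 min at room temperature, washed, crosslinked with 0.1% formaldehyde and proximity-ligated with BsaI/T4 ligase at 37 °C for 1 h. PCR amplification and Illumina NextSeq500 sequencing came last. Binding signal is each hexamer's read frequency for a factor divided by its frequency for the tag-only sample.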
# [2] = biological target: T2, ELK1 (Homo sapiens, UniProt P19419 1-428); details: protein: recombinant; tags: N-terminal GST; dsDNA, one strand shown
# T2 sequence: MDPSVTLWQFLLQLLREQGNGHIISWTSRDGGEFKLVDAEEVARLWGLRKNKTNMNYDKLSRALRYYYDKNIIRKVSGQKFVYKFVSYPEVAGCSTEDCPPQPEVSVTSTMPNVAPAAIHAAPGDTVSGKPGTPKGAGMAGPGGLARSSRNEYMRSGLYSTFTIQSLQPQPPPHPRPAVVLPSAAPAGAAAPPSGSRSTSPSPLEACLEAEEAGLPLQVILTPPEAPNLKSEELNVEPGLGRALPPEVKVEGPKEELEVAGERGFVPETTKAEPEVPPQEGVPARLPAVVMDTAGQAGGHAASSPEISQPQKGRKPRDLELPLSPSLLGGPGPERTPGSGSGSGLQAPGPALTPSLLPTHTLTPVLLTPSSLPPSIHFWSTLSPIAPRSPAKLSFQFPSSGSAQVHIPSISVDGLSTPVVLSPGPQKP
# How it was run: as §1
# [3] = biological target: T3, GABPA (Homo sapiens, UniProt Q06546 1-454); details: protein: recombinant; tags: N-terminal GST; dsDNA, one strand shown
# T3 sequence: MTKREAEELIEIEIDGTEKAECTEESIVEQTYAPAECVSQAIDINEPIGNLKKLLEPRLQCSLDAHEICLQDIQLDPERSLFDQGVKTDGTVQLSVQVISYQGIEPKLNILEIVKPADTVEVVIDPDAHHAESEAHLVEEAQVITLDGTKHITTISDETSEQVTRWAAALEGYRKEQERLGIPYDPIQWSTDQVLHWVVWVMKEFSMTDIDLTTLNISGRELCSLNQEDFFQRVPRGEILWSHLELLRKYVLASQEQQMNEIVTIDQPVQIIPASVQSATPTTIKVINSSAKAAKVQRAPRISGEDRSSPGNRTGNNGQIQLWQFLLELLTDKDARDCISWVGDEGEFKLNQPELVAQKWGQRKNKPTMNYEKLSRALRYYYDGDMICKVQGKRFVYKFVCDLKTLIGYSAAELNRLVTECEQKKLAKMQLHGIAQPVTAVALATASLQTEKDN
# How it was run: as §1
# [4] = biological target: T4, ERG (Homo sapiens, UniProt P11308 1-479); details: protein: recombinant; tags: N-terminal GST; dsDNA, one strand shown
# T4 sequence: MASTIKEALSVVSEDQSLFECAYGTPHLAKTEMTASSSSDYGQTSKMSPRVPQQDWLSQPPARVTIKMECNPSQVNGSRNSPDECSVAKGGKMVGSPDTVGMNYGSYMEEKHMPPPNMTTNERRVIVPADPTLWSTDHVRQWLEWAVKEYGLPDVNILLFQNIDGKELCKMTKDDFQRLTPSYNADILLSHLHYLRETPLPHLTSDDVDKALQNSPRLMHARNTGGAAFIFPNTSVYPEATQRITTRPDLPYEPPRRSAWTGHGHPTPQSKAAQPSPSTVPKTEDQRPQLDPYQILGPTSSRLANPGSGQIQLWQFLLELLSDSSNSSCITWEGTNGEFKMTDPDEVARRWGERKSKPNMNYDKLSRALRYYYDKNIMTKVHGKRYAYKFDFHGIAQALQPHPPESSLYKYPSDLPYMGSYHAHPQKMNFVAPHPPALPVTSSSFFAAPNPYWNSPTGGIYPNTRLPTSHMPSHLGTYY
# How it was run: as §1
# [5] = biological target: ELF1 (Homo sapiens, UniProt P32519 1-619); details: protein: recombinant; tags: N-terminal GST; dsDNA, one strand shown
# Sequence of ELF1 (P32519 whole entry): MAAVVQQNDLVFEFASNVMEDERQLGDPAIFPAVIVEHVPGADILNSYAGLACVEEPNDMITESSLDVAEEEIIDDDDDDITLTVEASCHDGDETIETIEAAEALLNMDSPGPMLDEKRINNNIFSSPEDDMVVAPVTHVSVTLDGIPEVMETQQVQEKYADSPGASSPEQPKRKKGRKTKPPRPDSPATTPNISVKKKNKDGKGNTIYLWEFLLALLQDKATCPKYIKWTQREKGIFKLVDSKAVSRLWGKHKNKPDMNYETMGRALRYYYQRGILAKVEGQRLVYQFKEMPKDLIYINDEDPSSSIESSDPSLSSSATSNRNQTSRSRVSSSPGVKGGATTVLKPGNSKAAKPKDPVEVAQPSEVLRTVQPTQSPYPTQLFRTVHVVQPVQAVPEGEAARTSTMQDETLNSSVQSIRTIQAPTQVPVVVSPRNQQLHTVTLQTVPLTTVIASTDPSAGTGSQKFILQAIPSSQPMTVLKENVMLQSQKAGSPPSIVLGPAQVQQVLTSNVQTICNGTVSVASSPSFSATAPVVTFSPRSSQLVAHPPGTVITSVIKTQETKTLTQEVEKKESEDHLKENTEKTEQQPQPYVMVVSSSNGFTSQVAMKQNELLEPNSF
# How it was run: as §1
# [6] = biological target: T5, EHF (Homo sapiens, UniProt Q9NZC4 1-300); details: protein: recombinant; tags: N-terminal GST; dsDNA, one strand shown
# T5 sequence: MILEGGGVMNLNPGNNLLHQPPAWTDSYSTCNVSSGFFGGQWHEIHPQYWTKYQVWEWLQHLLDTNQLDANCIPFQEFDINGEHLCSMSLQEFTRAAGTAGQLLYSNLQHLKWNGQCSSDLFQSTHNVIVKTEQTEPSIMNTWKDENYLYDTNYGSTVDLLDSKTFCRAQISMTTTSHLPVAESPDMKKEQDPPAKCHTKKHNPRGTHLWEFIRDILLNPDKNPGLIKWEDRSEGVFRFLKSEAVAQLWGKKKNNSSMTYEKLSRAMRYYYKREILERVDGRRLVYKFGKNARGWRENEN
# How it was run: as §1
# [7] = biological target: SPI1 (Homo sapiens, UniProt P17947 1-270); details: protein: recombinant; tags: N-terminal GST; dsDNA, one strand shown
# How it was run: as §1
# [8] = biological target: SPIB (Homo sapiens, UniProt Q01892 1-262); details: protein: recombinant; tags: N-terminal GST; dsDNA, one strand shown
# Sequence of SPIB (Q01892 whole entry): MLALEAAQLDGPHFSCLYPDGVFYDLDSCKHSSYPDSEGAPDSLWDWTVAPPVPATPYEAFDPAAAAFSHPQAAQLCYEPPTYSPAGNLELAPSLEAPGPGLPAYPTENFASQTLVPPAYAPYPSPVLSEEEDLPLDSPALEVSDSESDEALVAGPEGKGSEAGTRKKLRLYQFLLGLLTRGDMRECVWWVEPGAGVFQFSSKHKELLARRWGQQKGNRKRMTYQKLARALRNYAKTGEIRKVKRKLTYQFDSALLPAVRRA
# How it was run: as §1
# [9] = biological target: T6, ELK3 (Homo sapiens, UniProt P41970 1-407); details: protein: recombinant; tags: N-terminal GST; dsDNA, one strand shown
# T6 sequence: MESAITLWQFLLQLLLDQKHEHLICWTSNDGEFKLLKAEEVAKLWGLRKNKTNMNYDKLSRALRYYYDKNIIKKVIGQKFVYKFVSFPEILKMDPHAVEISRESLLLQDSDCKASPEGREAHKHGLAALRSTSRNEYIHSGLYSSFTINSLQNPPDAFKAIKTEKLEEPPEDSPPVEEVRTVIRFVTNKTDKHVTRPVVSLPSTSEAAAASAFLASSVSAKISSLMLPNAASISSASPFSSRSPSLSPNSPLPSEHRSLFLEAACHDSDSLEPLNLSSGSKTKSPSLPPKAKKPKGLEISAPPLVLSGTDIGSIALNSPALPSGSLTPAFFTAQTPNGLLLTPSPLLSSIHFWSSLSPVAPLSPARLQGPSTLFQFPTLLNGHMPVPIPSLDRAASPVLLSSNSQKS
# How it was run: as §1
# [10] = biological target: T7, FEV (Homo sapiens, UniProt Q99581 1-238); details: protein: recombinant; tags: N-terminal GST; dsDNA, one strand shown
# T7 sequence: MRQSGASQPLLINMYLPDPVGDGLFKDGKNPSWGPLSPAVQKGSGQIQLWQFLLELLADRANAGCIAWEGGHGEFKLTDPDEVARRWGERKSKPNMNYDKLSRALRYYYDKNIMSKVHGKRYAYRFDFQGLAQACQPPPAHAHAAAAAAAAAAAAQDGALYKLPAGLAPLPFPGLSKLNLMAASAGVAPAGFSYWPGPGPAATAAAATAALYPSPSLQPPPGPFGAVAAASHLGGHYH
# How it was run: as §1
# [11] = biological target: ETV5 (Homo sapiens, UniProt P41161 1-510); details: protein: recombinant; tags: N-terminal GST; dsDNA, one strand shown
# Sequence of ETV5 (P41161 whole entry): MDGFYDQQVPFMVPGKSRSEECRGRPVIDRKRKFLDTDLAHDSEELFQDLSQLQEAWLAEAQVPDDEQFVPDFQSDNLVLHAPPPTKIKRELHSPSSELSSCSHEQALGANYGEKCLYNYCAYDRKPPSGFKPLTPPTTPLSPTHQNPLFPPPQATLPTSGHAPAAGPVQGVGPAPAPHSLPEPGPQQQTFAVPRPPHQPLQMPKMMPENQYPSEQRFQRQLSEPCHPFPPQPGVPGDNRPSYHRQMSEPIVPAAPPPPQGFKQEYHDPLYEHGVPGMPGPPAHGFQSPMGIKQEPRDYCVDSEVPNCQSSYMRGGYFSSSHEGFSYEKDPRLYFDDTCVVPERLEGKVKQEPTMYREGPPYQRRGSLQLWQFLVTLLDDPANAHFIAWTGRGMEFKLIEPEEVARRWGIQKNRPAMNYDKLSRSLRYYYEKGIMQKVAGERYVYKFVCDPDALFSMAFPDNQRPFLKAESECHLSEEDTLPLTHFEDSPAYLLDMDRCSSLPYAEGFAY
# How it was run: as §1
# [12] = biological target: HSF1 (Homo sapiens, UniProt Q00613 1-529); details: protein: recombinant; tags: N-terminal GST; chain copies: 3; dsDNA, one strand shown
# Sequence of HSF1 (Q00613 whole entry): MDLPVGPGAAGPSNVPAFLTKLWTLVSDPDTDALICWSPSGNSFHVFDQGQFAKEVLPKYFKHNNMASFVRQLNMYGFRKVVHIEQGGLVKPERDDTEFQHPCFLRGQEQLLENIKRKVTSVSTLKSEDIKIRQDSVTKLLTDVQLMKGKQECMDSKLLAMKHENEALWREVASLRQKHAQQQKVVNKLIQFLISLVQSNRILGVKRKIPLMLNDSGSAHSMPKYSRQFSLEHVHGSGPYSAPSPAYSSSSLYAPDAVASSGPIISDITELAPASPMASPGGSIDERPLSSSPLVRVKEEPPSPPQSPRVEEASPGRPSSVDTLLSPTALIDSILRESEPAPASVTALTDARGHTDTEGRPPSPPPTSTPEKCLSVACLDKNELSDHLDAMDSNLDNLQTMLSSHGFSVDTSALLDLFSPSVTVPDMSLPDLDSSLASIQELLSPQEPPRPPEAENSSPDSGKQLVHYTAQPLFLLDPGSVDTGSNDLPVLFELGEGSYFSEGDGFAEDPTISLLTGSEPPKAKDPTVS
# How it was run: as §1
# [13] = biological target: T8, SPIC (Homo sapiens, UniProt Q8N5J4 1-248); details: protein: recombinant; tags: N-terminal GST; dsDNA, one strand shown
# T8 sequence: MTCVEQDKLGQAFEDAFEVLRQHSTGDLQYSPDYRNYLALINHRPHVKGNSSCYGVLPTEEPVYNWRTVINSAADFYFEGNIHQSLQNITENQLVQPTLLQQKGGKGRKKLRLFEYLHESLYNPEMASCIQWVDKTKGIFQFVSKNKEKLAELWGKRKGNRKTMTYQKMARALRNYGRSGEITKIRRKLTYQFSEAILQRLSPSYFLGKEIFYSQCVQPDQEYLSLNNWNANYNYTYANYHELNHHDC
# How it was run: as §1
# [14] = biological target: ELF4 (Homo sapiens, UniProt Q99607 1-663); details: protein: recombinant; tags: N-terminal GST; dsDNA, one strand shown
# Sequence of ELF4 (Q99607 whole entry): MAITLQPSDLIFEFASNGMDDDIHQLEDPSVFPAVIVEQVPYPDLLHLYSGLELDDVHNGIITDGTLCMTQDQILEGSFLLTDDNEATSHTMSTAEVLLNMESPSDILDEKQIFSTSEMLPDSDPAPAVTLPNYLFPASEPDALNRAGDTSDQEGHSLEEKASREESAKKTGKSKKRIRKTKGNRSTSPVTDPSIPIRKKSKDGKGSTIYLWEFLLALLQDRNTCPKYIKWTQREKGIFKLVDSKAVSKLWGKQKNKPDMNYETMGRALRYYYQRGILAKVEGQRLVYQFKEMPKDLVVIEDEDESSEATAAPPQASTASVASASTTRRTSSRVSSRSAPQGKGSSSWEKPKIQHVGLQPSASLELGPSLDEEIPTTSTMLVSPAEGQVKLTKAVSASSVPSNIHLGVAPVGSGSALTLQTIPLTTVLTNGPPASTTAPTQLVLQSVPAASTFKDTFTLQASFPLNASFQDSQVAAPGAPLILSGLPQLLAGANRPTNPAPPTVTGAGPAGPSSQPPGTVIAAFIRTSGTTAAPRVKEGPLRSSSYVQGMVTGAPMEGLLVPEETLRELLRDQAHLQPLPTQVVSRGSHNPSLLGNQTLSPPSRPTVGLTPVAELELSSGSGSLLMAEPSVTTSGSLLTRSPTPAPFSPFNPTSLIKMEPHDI
# How it was run: as §1
# [15] = biological target: T9, ELK4 (Homo sapiens, UniProt P28324-2 1-405); details: protein: recombinant; tags: N-terminal GST; dsDNA, one strand shown
# T9 sequence: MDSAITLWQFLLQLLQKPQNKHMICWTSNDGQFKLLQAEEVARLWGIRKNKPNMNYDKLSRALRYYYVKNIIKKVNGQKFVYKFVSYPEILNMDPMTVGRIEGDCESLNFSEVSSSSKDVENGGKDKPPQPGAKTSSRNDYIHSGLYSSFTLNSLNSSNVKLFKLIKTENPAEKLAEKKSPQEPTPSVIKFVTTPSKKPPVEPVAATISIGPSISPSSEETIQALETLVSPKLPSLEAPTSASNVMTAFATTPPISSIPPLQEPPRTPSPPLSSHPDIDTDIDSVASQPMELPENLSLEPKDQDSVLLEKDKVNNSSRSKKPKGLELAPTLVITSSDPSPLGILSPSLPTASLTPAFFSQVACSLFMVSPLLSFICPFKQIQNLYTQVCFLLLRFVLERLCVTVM
# How it was run: as §1
# [16] = biological target: T10, ETV2 (Homo sapiens, UniProt O00321 1-342); details: protein: recombinant; tags: N-terminal GST; dsDNA, one strand shown
# T10 sequence: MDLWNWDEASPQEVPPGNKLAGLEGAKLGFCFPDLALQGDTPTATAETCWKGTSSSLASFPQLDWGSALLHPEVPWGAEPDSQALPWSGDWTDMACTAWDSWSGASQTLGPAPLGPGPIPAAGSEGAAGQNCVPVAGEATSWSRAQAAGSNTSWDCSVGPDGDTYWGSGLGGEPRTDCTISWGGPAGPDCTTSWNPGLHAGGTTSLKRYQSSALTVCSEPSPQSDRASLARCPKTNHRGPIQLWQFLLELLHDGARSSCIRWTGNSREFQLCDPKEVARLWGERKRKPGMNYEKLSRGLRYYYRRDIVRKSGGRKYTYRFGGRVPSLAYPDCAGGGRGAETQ
# How it was run: as §1
# [17] = biological target: T11, ELF3 (Homo sapiens, UniProt P78545 1-371); details: protein: recombinant; tags: N-terminal GST; dsDNA, one strand shown
# T11 sequence: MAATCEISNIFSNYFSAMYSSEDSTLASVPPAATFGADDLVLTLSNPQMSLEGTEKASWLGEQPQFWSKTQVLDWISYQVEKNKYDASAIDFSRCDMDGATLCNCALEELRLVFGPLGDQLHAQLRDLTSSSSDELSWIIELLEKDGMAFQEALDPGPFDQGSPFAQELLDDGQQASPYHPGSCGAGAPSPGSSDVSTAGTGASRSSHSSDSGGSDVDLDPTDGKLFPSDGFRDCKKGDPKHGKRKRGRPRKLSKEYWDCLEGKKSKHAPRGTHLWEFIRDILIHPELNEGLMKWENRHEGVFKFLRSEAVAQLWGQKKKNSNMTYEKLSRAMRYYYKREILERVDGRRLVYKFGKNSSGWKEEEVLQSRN
# How it was run: as §1
# [18] = biological target: CRX (Homo sapiens, UniProt O43186 1-299); details: protein: recombinant; tags: N-terminal GST; dsDNA, one strand shown
# Sequence of CRX (O43186 whole entry): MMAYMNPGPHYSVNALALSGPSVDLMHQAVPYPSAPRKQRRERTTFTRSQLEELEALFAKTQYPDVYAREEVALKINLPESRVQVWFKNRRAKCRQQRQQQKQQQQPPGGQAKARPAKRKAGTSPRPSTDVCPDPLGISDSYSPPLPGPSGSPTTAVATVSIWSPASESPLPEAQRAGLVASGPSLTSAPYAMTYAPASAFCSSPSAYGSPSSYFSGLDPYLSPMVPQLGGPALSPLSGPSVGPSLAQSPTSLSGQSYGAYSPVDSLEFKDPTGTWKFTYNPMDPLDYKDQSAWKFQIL
# How it was run: as §1
# [19] = biological target: ETV1 (Homo sapiens, UniProt P50549 1-477); details: protein: recombinant; tags: N-terminal GST; dsDNA, one strand shown
# Sequence of ETV1 (P50549 whole entry): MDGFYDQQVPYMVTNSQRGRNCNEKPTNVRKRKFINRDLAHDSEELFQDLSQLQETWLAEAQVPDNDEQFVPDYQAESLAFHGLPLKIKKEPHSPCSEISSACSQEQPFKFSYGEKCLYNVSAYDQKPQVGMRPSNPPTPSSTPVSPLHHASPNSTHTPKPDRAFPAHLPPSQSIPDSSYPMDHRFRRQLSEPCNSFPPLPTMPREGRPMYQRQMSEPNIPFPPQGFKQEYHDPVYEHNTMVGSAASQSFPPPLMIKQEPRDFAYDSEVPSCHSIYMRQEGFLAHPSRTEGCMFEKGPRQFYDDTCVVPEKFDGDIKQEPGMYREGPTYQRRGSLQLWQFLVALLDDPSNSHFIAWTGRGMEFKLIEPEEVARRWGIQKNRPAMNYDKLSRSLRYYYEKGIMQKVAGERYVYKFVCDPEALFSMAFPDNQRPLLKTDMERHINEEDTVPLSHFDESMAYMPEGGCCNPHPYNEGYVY
# How it was run: as §1
sequence,measurement,setting,value
AATGTC,binding signal,[1],"1.16 fold enrichment (6-mer frequency, TF over GST control)"
same,binding signal,[2],"1.21 fold enrichment (6-mer frequency, TF over GST control)"
same,binding signal,[3],"1.23 fold enrichment (6-mer frequency, TF over GST control)"
same,binding signal,[4],"1.27 fold enrichment (6-mer frequency, TF over GST control)"
same,binding signal,[5],"1.22 fold enrichment (6-mer frequency, TF over GST control)"
same,binding signal,[6],"1.29 fold enrichment (6-mer frequency, TF over GST control)"
same,binding signal,[7],"1.23 fold enrichment (6-mer frequency, TF over GST control)"
same,binding signal,[8],"1.25 fold enrichment (6-mer frequency, TF over GST control)"
same,binding signal,[9],"1.23 fold enrichment (6-mer frequency, TF over GST control)"
same,binding signal,[10],"1.19 fold enrichment (6-mer frequency, TF over GST control)"
same,binding signal,[11],"1.23 fold enrichment (6-mer frequency, TF over GST control)"
same,binding signal,[12],"1.14 fold enrichment (6-mer frequency, TF over GST control)"
same,binding signal,[13],"1.41 fold enrichment (6-mer frequency, TF over GST control)"
same,binding signal,[14],"1.21 fold enrichment (6-mer frequency, TF over GST control)"
same,binding signal,[15],"1.32 fold enrichment (6-mer frequency, TF over GST control)"
same,binding signal,[16],"1.15 fold enrichment (6-mer frequency, TF over GST control)"
same,binding signal,[17],"1.36 fold enrichment (6-mer frequency, TF over GST control)"
same,binding signal,[18],"1.04 fold enrichment (6-mer frequency, TF over GST control)"
same,binding signal,[19],"1.14 fold enrichment (6-mer frequency, TF over GST control)"
